# High-throughput results from PubChem BioAssay.
# DAX1 inh-1: DAX1 (NR0B1) inhibition, primary screen; HEK293T StAR-luciferase reporter, SF-1/DAX-1 repression relief; inhibition, % at 6.8 µM; 1.1% of 370,000 active; AID 652010;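 active means inhibition above the mean over all tested compounds plus 3 SD, cut at about 3.6% in these data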;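 further: 0% = DAX-1 cells with DMSO and 100% = cells lacking DAX-1 with DMSO; higher inhibition means more luminescence from relief of DAX-1 repression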
# hcDAF-12 act: activators of H. contortus DAF-12 nuclear receptor | HEK293 hcDAF-12 lit1-tk-luc reporter, luminescence; 0% DMSO, 100% Δ7-dafachronic acid | activation, % at 6.8 µM | 1.4% of 370,000 active | AID 652067;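 active means activation above the mean of all tested compounds plus 3 SD, cut at about 5.5% in these data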;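 further: 100% = response to 3 µM Δ7-dafachronic acid high control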
# ssDAF-12 act: activators of S. stercoralis DAF-12 nuclear receptor | HEK293 ssDAF-12/GRIP1 lit1-tk-luc reporter, luminescence; % of 3 µM dafachronic acid response | activation, % at 6.8 µM | 1% of 370,000 active;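 active means activation above the mean over all tested compounds plus 3 SD, cut at about 0.9% in these data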;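 further: 0% = DMSO-only wells and 100% = 3 µM delta7-dafachronic acid wells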
# hgDAF-12 ag: agonists of H. glycines DAF-12 nuclear receptor; 1.8% of 370,000 active; AID 687014; HEK293 GAL4-hgDAF12 UAS-luciferase reporter, agonist luminescence; normalized to butyrate control; activation, % at 6.8 µM;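 active means activation above a cutoff set at the mean of all screened compounds plus 3 SD, cut at about 10% in these data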;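 further: 0% = DMSO wells and 100% = sodium butyrate wells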
# SMARCA2 activ: activators of SMARCA2 function; MG213 cells, MMTV-luciferase reporter, dexamethasone, overnight; 1% of 370,000 active; activation, % at 9.1 µM; in the data active means activation above about 7.8%;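 further: 0% = vehicle wells and 100% = reference activator wells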
# DAX1 inh-2: inhibitors of human orphan nuclear receptor DAX1 (NR0B1). HEK293 Gal4-DAX1 luciferase reporter, luminescence. inhibition, % at 6.75 µM. 0.99% of 340,000 active. AID 504766;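 active means inhibition above the mean over all tested compounds plus 3 SD, cut at about 4.2% in these data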;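 further: 0% = DAX1-transfected cells with DMSO and 100% = empty-vector control cells with DMSO; inhibition shows as a rise in luminescence from relieved DAX1 repression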
# Target sequence (P51843 207-470 limits assumed): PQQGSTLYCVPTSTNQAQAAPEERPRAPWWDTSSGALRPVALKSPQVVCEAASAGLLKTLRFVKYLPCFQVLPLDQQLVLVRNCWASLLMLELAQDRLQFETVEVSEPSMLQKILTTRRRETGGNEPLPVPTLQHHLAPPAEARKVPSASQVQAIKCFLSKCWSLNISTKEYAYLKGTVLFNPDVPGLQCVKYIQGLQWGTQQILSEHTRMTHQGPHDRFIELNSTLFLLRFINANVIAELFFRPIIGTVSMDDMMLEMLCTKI
# DAX1 inh confirm: NR0B1 (human) inhibition, confirmation; shares compounds with DAX1 inh-1; HEK293T StAR-promoter luciferase reporter, SF-1/DAX-1 repression; inhibition, % at 6.8 µM; 87% of 2,400 active; AID 652134;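 active means inhibition above the average of every tested compound plus 3 SD, cut at about 3.8% in these data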;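 further: 0% = DAX-1 cells with DMSO and 100% = no DAX-1 control cells with DMSO; active compounds raise luminescence by relieving repression of the StAR reporter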
# SF1 AF2mut Luc: nonselective inhibitor or artifact in SF-1 mutant DAX1 counter-screen; shares compounds with DAX1 inh-1; HEK293 StAR-luciferase, SF-1 AF2 mutant, luminescence; inhibition, % at 6.8 µM; 78% of 2,400 active;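 active means inhibition above the mean of all tested compounds plus 3 SD, cut at about 3% in these data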;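 further: 0% = DAX-1 transfected cells with DMSO and 100% = cells without DAX-1 with DMSO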
# * marks the source's active call; other numbers are inactive results; . = no result shown. An excerpt weighted towards active compounds, which were near 4.8% of everything screened.
SMILES,DAX1 inh-1,hcDAF-12 act,ssDAF-12 act,hgDAF-12 ag,SMARCA2 activ,DAX1 inh-2,DAX1 inh confirm,SF1 AF2mut Luc
Cc1cc(F)ccc1-c1cc(C(=O)Nc2ccc(F)cc2)[nH]n1,9.6*,2,0,12*,1,.,11*,5.6*
Cc1ccc2cc(NC(=O)C3(C)CCN3CC(C)C)ccc2n1 (centres undefined),1,-2,-1,-3,-3,.,.,.
O=C(N/N=C/c1ccccc1C(=O)O)c1cccc(S(=O)(=O)N2CCCCC2)c1,-2,-1,-1,-1,-1,0,.,.
CCn1c(=O)c2cc(C(=O)Nc3ccc(OC)cc3OC)sc2c2ccccc21,0,-1,-1,0,-3,4.2*,.,.
CCOc1ccc2nc(NC(=O)CSc3ccc(Cl)cc3)sc2c1,0,0,-1,4,-2,0,.,.
C=CCc1cccc(CNc2nc3ccccc3n2CCC)c1O,-1,-3,-1,0,-1,4.7*,.,.
O=c1[nH]c(N/N=C\c2ccc3c(c2)OCO3)nc2ccccc12,4.9*,4,1,13*,6,3,6.5*,3.3*
COc1ccc2oc(C(=O)Nc3nnc(C)s3)c(C)c2c1,10*,3,0,11*,1,-1,16*,5.9*
O=C(Nc1ccc(F)cc1)C(c1cc2ccccc2o1)N1CCN(c2cccc(C(F)(F)F)n2)CC1 (centres undefined),1,1,2.3*,-1,5,.,.,.
COc1ccccc1Cc1c(-c2cccc(Br)c2)nc2ccc(Br)cn12,4,4,0,9,7.9*,.,.,.
COc1cc(NC(=O)c2nccnc2N)cc(C(=O)Nc2cccc(C(F)(F)F)c2)c1,1,0,0,1,-2,1,.,.
Cc1[nH]n(-c2cccc(Cl)c2)c(=O)c1C=NCc1ccco1,5.8*,4,1,12*,4,5.7*,8.3*,5.1*
Cc1ccc(-c2cc(C(=O)N3CCCC3)no2)cc1,4.9*,4,-1,6,3,-3,8.6*,0
COC(=O)c1ccc2nc(-c3cccc(Cl)c3)c(Cc3ccccc3)n2c1,0,4,0,7,2,.,.,.
O=C(O)c1cc(N/N=C/c2ccc3c(c2)OCO3)ccc1Cl,6.7*,6.0*,-1,10,0,-2,6.3*,3.1*
Cc1cc(C)c2ccc3c(C)c(C)nc3c2[nH]1,-1,3,-1,2,-2,0,.,.
CCCNC(=O)C1(C)CCCN(C(=O)c2ccccc2OC(F)(F)F)C1 (centres undefined),0,-1,0,0,-3,.,.,.
O=C(c1ccccn1)N1CC=C(c2ccccc2)CC1,1,1,-1,0,-1,2,.,.
O=C(CCCOc1ccc(Cl)cc1Cl)N1CCCc2ccccc21,0,0,-1,-2,0,-1,.,.
CN1CCN(c2ccc(NC(=O)c3ccc4ccccc4c3)cc2)CC1,8.2*,3,0,9,0,0,10*,0
COc1ccc(C)cc1C(=O)CCC(=O)N1CCN(c2ccccc2F)CC1,0,-1,-2,1,2,-1,.,.
CC(=O)Nc1nc2cc3c(cc2s1)OCCO3,5.8*,3,1.3*,11*,4,1,12*,6.0*
O=C(NNC(=S)Nc1ccccc1Cl)c1ccccc1Cl,11*,5,0,10,5,2,11*,6.7*
CC(C)(C)NC(=O)C[C@H]1C[C@H](C(=O)N2CCCCC2)[C@@]2(CCc3ccccc3)c3[nH]c4cc(-c5ccco5)ccc4c3CCN2C1=O,6.1*,-2,-1,-3,-5,0,0,-1
COC(=O)/C=C/c1cccc([C@H]2[C@@H]3C=CC[C@@H](C)[C@@H]3C(=O)N2Cc2ccccc2)c1,0,-1,-2,1,1,0,.,.
SMILES,DAX1 inh-1,hcDAF-12 act,ssDAF-12 act,hgDAF-12 ag,SMARCA2 activ,DAX1 inh-2,DAX1 inh confirm,SF1 AF2mut Luc
COCCN(C(=O)c1cc(-c2ccncc2)nc2ccccc12)c1c(N)n(CC(C)C)c(=O)[nH]c1=O,1,2,-1,1,2,0,.,.
O=C(/C=C/c1ccco1)Nc1ccccc1C(=O)O,4.6*,4,0,13*,3,.,9.3*,5.7*
O=C(CCNC(=O)N1CC(=O)Nc2ccccc21)NCc1cccc(Cl)c1,4.4*,0,-1,4,-1,3,.,.
c1ccc2cc(OCc3nc4ccccc4[nH]3)ccc2c1,4.8*,4,0,11*,0,3,15*,7.6*
COc1ccc(C(=O)Nc2ccccc2C(=O)NC2CC2)c(OC)c1OC,0,1,0,2,-2,1,.,.
O=[N+]([O-])c1ccc(/C=N/NC2=NS(=O)(=O)c3ccccc32)cc1,1,1,-1,-2,-1,0,.,.
O=C(NCC(=O)N1CCCCC1)c1sc2ccccc2c1Cl,5.8*,1,0,8,3,2,5.5*,3.4*
O=C1NC(=O)C([N+](=O)[O-])=C(O)C1=O,0,0,0,1,3,1,.,.
Cc1ccc2cc(CCNC(=O)CC(C)(C)C)c(=O)[nH]c2c1C,1,1,-1,-2,-2,1,.,.
COc1ccc(C(CNC(=O)c2cc3c(s2)CCC(C)C3)N2CCCC2)cc1 (centres undefined),5.8*,-1,-1,1,0,0,5.8*,3.0*
CC1CCCN(c2ccc3nc4ccccc4c(=O)n3n2)C1 (centres undefined),4.7*,4,0,11*,3,-2,7.8*,3.5*
CC12CCC(C(N)C1=O)C2(C)C (centres undefined),1,-1,-1,0,3,2,.,.
O=C(Nc1ccc(Cl)cn1)c1ccc2nccnc2c1,6.4*,1,1.6*,7,3,1,4.5*,2
CCC[C@H]1[C@@H](NS(=O)(=O)c2ccccc2[N+](=O)[O-])CC[C@@]23CCCN2C(=O)CCC[C@@H]13,.,0,-2,1,.,.,.,.
CCc1ccc(NC(=S)N2CCCC2)cc1,5.3*,6.0*,0,12*,4,1,8.6*,3.9*
CC(C(=O)NC(C)(C)C)N(C(=O)CS(=O)CC(=O)Nc1ccc(F)cc1)c1ccccc1F (centres undefined),-2,-1,-1,-1,-3,2,.,.
